The record followed here is PubChem BioAssay AID602476 (National Center for Advancing Translational Sciences (NCATS), 2012).

SMILES strings stand for the structures. Results filed as inconclusive are left out. Activity calls are given as the source filed them. The call rests on the fitted dose curve; in most records, active means well fitted activation curve with a large enough effect; inconclusive means small, poorly fitted or top-dose-only effect; inactive means flat fitted curve, though single readings scatter.

The assay in a line: FLuc inhibitory activity for the follow-up compounds in a cell-based translational read-through assay. To be noted: GripTite 293 FLucUGA read-through, luminescence, 48 h; series mostly up to 38.3 µM. The text has this: NCGC Assay Overview: Firefly (Photinus pyralis) luciferase is one of the most commonly used transcriptional reporters. It is considered one of the more dynamically responsive reporters - that is, responsive to changes in reporter transcription - as it requires no post-translational modifications and is enzymatically active directly after protein synthesis (Wood, 1998). With no endogenous expression in mammalian cells and without the requirement of external excitation, it offers very little background signal, thus generally providing excellent signal to background for most assays. Previous profiling work to determine the prevalence of compounds that affect FLuc enzymatic activity (PubChem AID 411) identified that ~3% of the MLSMR library (then at ~72K) inhibited FLuc (Auld et al., 2008). […] Of the compounds identified in this profile that inhibited FLuc, 151 compounds were selected for further analysis, in an effort to better understand their mode of inhibiting FLuc. The assay described here was to determine the activity of the compounds in a cell-based firefly luciferase reporter gene assay originally designed to identify compounds that enchanced translational read-through of a FLuc cDNA that contained a premature stop codon (Auld et al., 2009; Auld et al., 2010). Compounds that enhance translational read-through or compounds that stabilize FLuc intracellularly are identified as active compounds in the assay.
NCGC Assay Protocol Summary: Reagents: Transient transfection of FlucUGA construct: TransFast Transfection Reagent (Promega #E2431); FLucUGA construct (refer to Auld et al., 2009) #GripTite 293 MSR Cell Line (Invitrogen #R795-07) #Complete growth media: DMEM (Invitrogen #11965), 10% HIFBS, 0.1mM MEM NEAA, 5mL/L pen-strep (of 5000U/mL stock), 600ug/mL Geneticin #Assay media: DMEM without phenol red (Invitrogen #21063), 5% charcoal-stripped HIFBS (Hyclone #SH30071.03), 0.1mM MEM NEAA In-house detection reagent: 300mM Tris-HCl, 300mM Trizma base, 300mM MgCl, 1% Triton-X100, 5mM DTT, 500uM Coenzyme A trilithium salt (Sigma #C3019),450uM ATP (Sigma #A7699), 1mM D-luciferin sodium salt monohydrate (Biosynth #L8240) Control compounds used were two known firefly luciferase inhibitors (3-(5-(3-chlorophenyl)-1,2,4-oxadiazol-3-yl)benzoic acid and 5-(2-fluorophenyl)-3-phenyl-1,2,4-oxadiazole), and DMSO. Assay Summary: Transient transfection of FlucUGA construct: Day 1: GripTite cells were plated in T175 flasks at a density of 1.75 x 10^7 cells/T175 flask in complete growth media without Geneticin and allowed to grow ON in a 37 degrees Celsius incubator. Day 2: Cells in T175 flask were transfected - with 10ug of DNA and 30uL Transfast in 12mL complete growth media without serum and without Geneticin for 4 hours at 37 degrees Celsius. After incubation, cells were trypsinized, spun down, and resuspended to a concentration of 3.3 x 10^5 cells/mL in assay media. 6uL of cells in assay buffer were dispensed at 2000cells/well (3.3 x 10^5 cells/mL) into Greiner solid-white TC-treated 1536-well plates using a Multidrop Combi (Thermo Fisher Scientific). Plates were incubated for one hour at 37 degree Celsius, 95% humidity, 5% CO2. These assay plates were then treated with 23nL of compound or DMSO using a Kalypsys pin tool, which allows for delivery of a 12-point titration of each compound to the assay plate, with a final compound concentration ranging from approximately ~38uM to 0.2nM. Assay plates were then incubated for 48 hours. After incubation, plates were washed three times with DPBS (7uL/well). After the third wash, 6uL of DPBS was added to each well. 3uL of 3X luciferase detection reagent was then added to each well using a flying reagent dispenser (FRD). After a 15 minute incubation to allow for cell lysis, luciferase activity was measured using a ViewLux CCD imager (PerkinElmer), with an average exposure time of 2-12 seconds.
With `CCOc1ccc2nc(NC(=O)c3cccnc3)sc2c1`, the Potency is 14.2 µM (active).

For the molecule `Cc1ccc(C(=O)Nc2cccc(C(=O)O)c2)cc1S(=O)(=O)N1CCCC1`, the Potency was 2 µM (active).

As to `Cc1ccc2nc(-c3ccc(N)cc3)sc2c1`, the Potency was 0.04 µM (active). With `Nc1ccccc1-c1nc2ccccc2s1` the figure was 17.9 µM (active); with `COc1ccc(-c2nc3ccccc3s2)cc1O`, 5.65 µM (active); with `O=C(O)c1ccc(NC(=O)c2cc(S(=O)(=O)N3CCCCC3)c(Cl)cc2Cl)cc1`, “inactive”. With `O=C(Nc1ccccc1C(=O)O)c1ccc(Cl)c(S(=O)(=O)N2CCOCC2)c1` the entry was “inactive”; with `COc1ccc(Br)cc1C(=O)Nc1ccc(C(=O)O)cc1`, “inactive”. `Cc1c(C)c2ccc(OCC(=O)Nc3ccccn3)c(C)c2oc1=O`: the Potency is 5.04 µM (active). The same measure for `O=C(Nc1ccccc1C(=O)O)c1cccc(S(=O)(=O)N2CCCC2)c1`: “inactive”; for `COc1ccc(C(=O)Nc2ccccc2C(=O)Nc2ccc(C(=O)O)cc2)cc1`: 25.2 µM (active). The same measure for `COc1ccc2nc(NC(=O)c3ccc(NS(=O)(=O)c4cccs4)cc3)sc2c1`: “inactive”.

For the molecule `Nc1ccc2nc(-c3ccccc3)sc2c1`, the Potency was 4 µM (active). The same measure for `COc1cc(OC)cc(C(=O)Nc2ccccc2-c2nc3ccccc3s2)c1`: “inactive”.

On to `CC(C)(C)NC(=O)c1ccccc1-c1nc2ccccc2s1`, for which the Potency result was “inactive”. With `COc1ccc2nc(NC(=O)c3cnccn3)sc2c1` the figure was 0.565 µM (active).
